Experimental findings from PubChem BioAssay (Tox21) are described below.

Several values for one entry are separate records, joined by “and”; a condition that tells them apart may be missing. Identical values can stand only once. Inconclusive results are not listed. Entries that show only a call come without a potency. A structure can be active in one record and inactive in another. Activity calls are given as the source filed them. Calls follow the shape of the dose curve; as a rule, active = well fitted inhibition curve with a large enough effect in the signal ratio in the repeat runs; inconclusive = weak or mixed curves, or effect the other way; inactive = flat fitted curve, though single readings scatter; the % refers to the signal ratio.
Potency is read from the fitted curve at half-maximal effect.

This assay is described as follows: qHTS assay for small molecule disruptors of the mitochondrial membrane potential (AID 720635). The note with it: HepG2 mitochondrial membrane potential, Mito-MPS dye ratio; series mostly up to 83.2 µM. Put shortly: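 Mitochondrial membrane potential tracked with Mito-MPS dye, red aggregates (ex 540/em 590 nm) against green monomers (ex 490/em 535 nm). Compound treatment 1 hr at 37C, dye 30 min in HepG2.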
As for `O=C1NC(=O)C(c2ccccc2)(c2ccccc2)N1`, the Potency entry was “inactive”. For `O=c1[nH]cnc2c1ncn2[C@H]1CC[C@@H](CO)O1`, the Potency entry is “inactive”. `O=C(Nc1ncc([N+](=O)[O-])s1)c1cccs1`: the Potency is 0.668 µM (active). For the compound `C/C=C/C=C/C(=O)O`, the Potency result is “inactive”. Then `CCCC[P+](CCCC)(CCCC)CCCC`, with “inactive”. The same measure for `CN1CCC[C@H]1c1cccnc1`: “inactive”; for `C1CCC(C(CC2CCCCN2)C2CCCCC2)CC1` (configuration not stated): 5.96 µM (active); for `Cc1ccc(S(=O)(=O)O)cc1`: “inactive”.

For the compound `CCCCCCc1ccc(O)cc1O`, the Potency is 5.96 µM (active) and 4.87 µM (active) and 6.86 µM (active). The same measure for `O=C1NS(=O)(=O)c2ccccc21`: “inactive”; for `COc1ccc2cc(S(=O)(=O)N[C@H](CC(=O)N[C@H](Cc3ccc(CN4[C@H](C)CCC[C@@H]4C)cc3)C(=O)N(C)C(C)C)c3ccc4c(c3)OCO4)ccc2c1`: 10.3 µM (active); for `C=C1CC[C@H](O)C/C1=C\C=C1/CCC[C@]2(C)[C@@H]([C@H](C)CCCC(C)C)CC[C@@H]12`: “inactive”. Regarding `F[B-](F)(F)F`, the Potency entry is “inactive”. In the case of `CCCCC(CC)C(=O)O` (configuration not stated), the Potency result was “inactive and 6.86 µM (active)”. Take `CC(C)NCC(O)c1ccc(O)c(O)c1` (configuration not stated): the Potency entry was “inactive”.

On to `CC(=O)CCC(=O)O`, for which the Potency entry is “inactive”. For the compound `CCN(Cc1c(F)cccc1Cl)c1c([N+](=O)[O-])cc(C(F)(F)F)cc1[N+](=O)[O-]`, the Potency is 54.5 µM (active).
